Results published in PubChem BioAssay (NCI).
About 79,000 compounds went through this panel and 15% of them were active in at least one assay; those are over-represented in the sample as a whole. Active and inactive are the calls of the source. Rule as the data show it: active = growth inhibition above about 70%; inactive = the rest.

assay: NCI Yeast Anticancer Drug Screen. Data for the bub3 strain (AID 167); conditions: S. cerevisiae bub3 mutant strain, stronger effect = higher value; at 50.0 µM unless noted
Procedure, shortened: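 Screening used yeast with an engineered genetic alteration affecting cell cycle control. Compound-exposed cultures were compared with vehicle cultures, and reduced growth was taken as inhibition.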

SMILES | growth inhibition
CN[C@@H]1[C@H](O)[C@H](NC)[C@H]2O[C@@]3(O)C(=O)C[C@@H](C)O[C@H]3O[C@@H]2[C@H]1O | -12.6% (inactive)
O=C1CSC(c2c[nH]c3ccccc23)N1c1ccc(Cl)cc1 (stereo unspecified) | -28.9% (inactive)
CC(C)c1ccccc1O | 0.45% (inactive)
CCn1c2ccccc2c2cc(N=Nc3ccc4c(c3)c3ccccc3n4CC)ccc21 | 45.2% (inactive)
C#CC(O)C1OC(C)(C)OC1C1COC(C)(C)O1 (stereo unspecified) | -3.6% (inactive)
CCOC(C)(Cc1ccccc1[N+](=O)[O-])OCC | -3.6% (inactive)
Cc1cc(=O)[nH]c(NN2C(Cl)C(=O)C2c2ccccc2O)n1 (stereo unspecified) | -9.3% (inactive)
O=C1c2cccc3c([N+](=O)[O-])ccc(c23)C(=O)N1Cc1cccnc1 | 99.3% (active)
CCCCCCCCCCCCCCCCCCNC(=S)N/N=C/c1ccccc1[N+](=O)[O-] | -13.1% (inactive)
Cc1cc(NC(=O)C(=O)Cc2nc3ccccc3s2)ccc1Cl | 10.9% (inactive)
O=C(O)c1cccc(C(=O)O)c1Sc1ccccc1 | -0.1% (inactive)
CCc1ccc(NS(=O)(=O)c2ccccc2[N+](=O)[O-])cc1 | 50.9% (inactive)
CCN(CC)C(=O)CCn1cc(F)c(=O)[nH]c1=O | -25.8% (inactive)
Cc1c(CC#N)cc(C)c2c3c([nH]c12)-c1ccccc1CC3 | 37.5% (inactive)
Cc1ccc(-c2c(C#N)c(O)n(NS(=O)(=O)c3ccccc3)c(=O)c2C#N)cc1 | -14.3% (inactive)
COC(=O)c1cc(Cl)ccc1OCC(=O)Nc1ccccc1 | -6.55% (inactive)
C#CCN(N=O)C(=O)NCCCCC(NC(C)=O)C(=O)NCc1ccccc1 (stereo unspecified) | -16.2% (inactive)
Clc1cccc(C2ON=C(c3ccccc3)N2C23CC4CC(CC(C4)C2)C3)c1Cl (stereo unspecified) | -4% (inactive)
CC(C)(Nc1ccccc1)C(=O)OC(C)(C)C(=O)Nc1ccccc1 | -6.45% (inactive)
C=CSS/C(=C/N(C=O)Cc1cnc(C)nc1N)CCO | -17.1% (inactive)
CCCCC(Sc1nn(C2OC(COC(=O)c3ccccc3)C(OC(=O)c3ccccc3)C2OC(=O)c2ccccc2)c(=O)[nH]c1=O)C(=O)OCC (stereo unspecified) | -4.7% (inactive)
